# Laboratory results taken from PubChem BioAssay (EPA / NIEHS).
# Active and inactive are the calls of the source. How the source made its calls: active means hit-call score of the fitted dose curve at least 0.9, where 1 is the maximum; inactive means score below 0.9.
# Experiment: ATG_CRE_CIS: Attagene CIS-FACTORIAL HepG2 Assay for human cAMP Responsive Element (CRE) binding protein 3 (AID 2282926)
# Details: HepG2 CRE cis-reporter, Attagene multiplexed mRNA; actives raise or lower the signal
# Experimental: ATG_CIS is a cell-based, multiplexed-readout assay that uses HepG2, a human liver cell line, with measurements taken at 24 hours after chemical dosing in a 24-well plate.ATG_CRE_CIS is one of 52 assay component(s) measured or calculated from the ATG_CIS assay. It is designed to make measurements of mRNA induction, a form of inducible reporter, as detected with fluorescence intensity signals by Reverse transcription polymerase chain reaction (RT-PCR) and Capillary electrophoresis technology.Data from the assay component ATG_CRE_CIS was analyzed into 1 assay endpoint. This assay endpoint, ATG_CRE_CIS, was analyzed with bidirectional fitting relative to DMSO as the negative control and baseline of activity. Using a type of inducible reporter, measures of mRNA for gain or loss-of-signal activity can be used to understand the reporter gene at the transcription factor-level as they relate to the gene CREB3. Furthermore, this assay endpoint can be referred to as a primary readout, because this assay has produced multiple assay endpoints where this one serves a reporter gene function. To generalize the intended target to other relatable targets, this assay endpoint is annotated to the dna binding intended target family, where the subfamily is basic leucine zipper.
# Human liver HepG2 cells are transiently transfected with multiple reporter transcription units (MRTUs) in 6-well plates using FuGene 6 reagent (Roche; 3 ml FuGene/1 mg DNA). The MRTU constructs are regulated by a cis-regulating element (promoter). […] A major difference between the CIS and TRANS system is that in CIS activities of endogenous TFs are measured, whereas the TRANS assay evaluates changes in activities of exogenous, chimeric NR-Gal4 proteins. […] At the end of 24 hour incubation, total RNA was isolated using TriZol reagent (Invitrogen). The isolated RNA is then reverse-transcribed using oligo(dT) primer and Mo-MLV reverse transcriptase (Invitrogen) with DNAse I (Ambion) treatment for 30 min. The one-tenth of the produced cDNA was amplified by PCR using Taq DNA polymerase (Invitrogen) and two reporter sequence-specific primers. The PCR products were fluorescently labeled by primer extension with 6-arboxyfluorescein (6-FAM) 5'-labeled reporter sequence-specific primer (2 min at 95 C, 20 s at 68 C and 10 min at 72 C) and these products were digested with 5U of HpaI (New England Biolabs) for 2h at 37 C. The fragments were purified using Qiaquick PCR columns (Qiagen), analyzed on an ABI 3130xL genetic analyzer (Applied Biosystems) with peak positions identified by using a set of X-rhodamine (ROX)-labeled MapMarker1000 molecular weight standards (BioVentures). The raw capillary electrophoresis data was processed using Attagraph software (Attagene).
Structure (SMILES),outcome,AC50
CC(=O)O[C@@H]1CC2CCC1(C)C2(C)C (stereo not given in full),inactive,–
CCCCCCCC(=O)OCC(O)CO (stereo not given),inactive,–
CCC(=O)O[C@@H]1C[C@H]2CC[C@]1(C)C2(C)C,inactive,–
CN(C)CCOc1ccc(/C(=C(/CCCl)c2ccccc2)c2ccccc2)cc1,inactive,–
CCC1(c2ccccc2)C(=O)NCNC1=O,inactive,–
CCCCC1(COC(=O)CCC(=O)O)C(=O)N(c2ccccc2)N(c2ccccc2)C1=O,inactive,–
COc1ccc(COC(C)=O)cc1,inactive,–
CCCC(=O)OCCc1ccccc1,inactive,–
CCCCOC(=O)CCCCCCCC(=O)OCCCC,inactive,–
O=c1c(O)c(-c2ccc(O)cc2)oc2cc(O)cc(O)c12,inactive,–
C=C(C)C(=O)OCCOCCOCCOC(=O)C(=C)C,inactive,–
CCOC(=O)[C@@H](C)Oc1ccc(Oc2nc3ccc(Cl)cc3o2)cc1,inactive,–
CCCN(CCC)S(=O)(=O)c1ccc(C(=O)O)cc1,inactive,–
CC(=O)Nc1ccc(C(=O)CCl)cc1,–,7.97 µM (active)
O=Cc1ccccc1S(=O)(=O)O,inactive,–
C=CCOC(=O)CCCCCC,inactive,–
CC(C)=CCCC(C)CC(=O)O (stereo not given),inactive,–
COc1cc(CCC(C)=O)ccc1O,inactive,–
COc1ccc(N=Nc2cc(C)c(N=Nc3ccc(S(=O)(=O)O)cc3)cc2OC)cc1,–,19.8 µM (active)
FC(F)(F)COCC(F)(F)F,inactive,–

Structure (SMILES),outcome,AC50
Clc1ccc(C(c2ccccc2Cl)C(Cl)Cl)cc1 (stereo not given),inactive,–
C=C(CC(=O)O)C(=O)O,inactive,–
CC(C)=CCCC(C)CCOC=O (stereo not given),inactive,–
CCC(C)=O,inactive,–
CCC1CCCCC1,inactive,–
Cc1ccc(C)o1,inactive,–
CCCC(=O)C(CC)Sc1ccoc1C (stereo not given),–,25.7 µM (active)
CC(C)CC(C)CC(O)CC(C)C (stereo not given),inactive,–
COc1ccc(OC)c(N=Nc2c(O)ccc3ccccc23)c1,inactive,–
C[C@H]1C[C@@H](O)CC(C)(C)C1,inactive,–
CC(C)CCOC(=O)c1ccccc1,inactive,–
Nc1ccc2cc(S(=O)(=O)O)cc(O)c2c1N=Nc1ccccc1C(F)(F)F,inactive,–
Cc1ccc2c(c1)C(=O)OC2=O,inactive,–
COCCc1ccc(OCC(O)CNC(C)C)cc1 (stereo not given),inactive,–
Cc1ccc(OC(=O)c2ccccc2O)cc1,inactive,–
CCCCCCCCC=CCCCCCCCC1=NCCN1CCO,inactive,–
CCO/C=C1\N=C(c2ccccc2)OC1=O,inactive,–
CCCCCCC(O)CCCCCCCCCCC(=O)O (stereo not given),inactive,–
C[C@H](CCC(=O)NCC(=O)O)[C@H]1CC[C@H]2[C@@H]3[C@H](O)C[C@@H]4C[C@H](O)CC[C@]4(C)[C@H]3C[C@H](O)[C@]12C,inactive,–
CC1C2CC(CC2C2CCCC(O)C2)C1(C)C (stereo not given),inactive,–
